Where “and” joins values, the source holds several entries; their conditions need not be identical. Identical values can stand only once. About 83,000 compounds went through this panel and 20% of them were active in at least one assay; those are over-represented in the sample as a whole.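 Note: values are percent growth. 100 is the growth of untreated cells, values between 100 and 0 indicate rising inhibition; between -100 and 0 indicates cell death.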 Calls of active or inactive are those of the source. Where a SMILES comes first, the peptide text is derived from it. The star is where a group is joined. Trt = c1ccc(C(c2ccccc2)(c2ccccc2)*)cc1; Cbz = O=C(OCc1ccccc1)*
Tested on: SR leukemia
Assay: NCI-60 one-dose screen, 48 h (100 = growth as untreated, 0 = no growth, -100 = all killed)
Settings: 10 µM unless noted
Description: Growth inhibition of the SR human tumor cell line is measured as a screen for anti-cancer activity. Cells are grown in 96 well plates and exposed to the test compound for 48 hours. Compounds are tested at a single concentration, which is 10^-5 M for most compounds. The reported endpoint is percent growth (GI% or GIPRCNT), where numbers from 0 - 100% represent growth inhibition, and numbers from -100% - 0 represent cell death. For example, a value of 40 represents 60% growth inhibition. A value of 0 means no net growth occurred over the course of the experiment. A value of -40 indicates 40% of cells at the beginning of the experiment died by the end of the experiment. A value of -100 means all cells are dead at the end of the experiment.
NCI-60 Human Tumor Cell Lines Screen was performed using the standard one-dose NCI protocol, which is described in more detail at https://dtp.cancer.gov/discovery_development/nci-60/default.htm.
Compounds with GIPRCNT values below 10 were considered active. Activity score was based on GIPRCNT using the following formula: […]
Score is 0 for GIPRCNT values of 100 or above, 50 for GIPRCNT values of 0, and 100 for GIPRCNT values of -100.

Row | Compound | growth
1 | COc1ccccc1OC(=O)Oc1ccccc1OC | 103% (inactive) and 101% (inactive)
2 | O=C(/C=C\c1ccccc1)N1c2ccccc2CC1c1c[nH]c2ccccc12 (stereo not given) | 73.5% (inactive)
3 | N#CSCc1ccc(CSC#N)c(Cl)c1 | 6.77% (active)
4 | CCOC(=O)/C(=C\c1ccc(-c2ccccc2)cc1)C(C)=O | 95.9% (inactive)
5 | CCCCCCCCCCCCCCCCCCOP(=O)([O-])OC1CC[N+](C)(C)CC1 | 3.18% (active) and -3.35% (active)
6 | O=C1N[C@H]2[C@H](CS[C@H]2CCCCC(=O)N(CCP(c2ccccc2)c2ccccc2)CCP(c2ccccc2)c2ccccc2)N1 | 102% (inactive)
7 | O=C(Nc1cccc(Br)c1)Oc1ccc(Cl)c2cccnc12 | 7.23% [100 µM] (active)
8 | COC(=O)C(CSC(c1ccccc1)(c1ccccc1)c1ccccc1)NC(=O)C(CC(N)=O)NC(=O)OCc1ccccc1 (stereo not drawn) (Cbz-Asn-Cys(Trt)-OMe; configuration not given here) | -43.7% (active)
9 | Cn1c2c(c3ccccc31)CCN1C[C@@H]3CCCC[C@H]3C[C@@H]21 | 14.1% (inactive)
10 | O=C1C=CC(=O)N1C1c2ccccc2-c2ccccc21 | -26.9% (active)
11 | S=C(N/N=C/c1ccccn1)Nc1ccccn1 | -29% (active)
12 | O=C(CC1(O)C(=O)Nc2c(Cl)ccc(Cl)c21)c1ccc(Cl)cc1Cl (stereo not given) | 86.9% (inactive)
13 | COC(=O)c1nc(=S)[nH]c(C(=O)OC)c1C(=O)c1ccc2ccccc2c1 | 93.5% (inactive)
14 | CNc1ccc(N)cc1 | 119% (inactive)
15 | CCC(c1cccc(O)c1)C(CC)c1cccc(O)c1 (stereo not given) | 16.5% (inactive)
16 | C[n+]1c(/C=C/c2ccc([N+](=O)[O-])cc2)ccc2ccccc21 | 82.7% (inactive)
17 | CC(C)(C)c1ccc(O)c(C2CCCCC2)c1 | 84.9% (inactive)
18 | Cc1cc2nc(CS)[nH]c2cc1C | 45.9% (inactive)
19 | C=C(Cl)C(=NC(C)(C)C)Nc1ccccc1C | 1.56% (active)
20 | CCN(CC)CC(C)(C)C(=O)/C=C/c1ccc(Cl)c(Cl)c1 | 10.3% (inactive)

Row | Compound | growth
21 | Cc1ccnc(NC(c2ccccc2)c2ccc3cccnc3c2O)c1 (stereo not given) | 10% (inactive)
22 | C[N+](C)=c1ccc2nc3c(cc(NCCCNc4cc5oc6cc(=[N+](C)C)ccc-6nc5c5ccccc45)c4ccccc43)oc-2c1 | 6.05% (active)
23 | Oc1c(Br)cc(Cl)cc1C(c1cc(Cl)cc(Br)c1O)C(Cl)(Cl)Cl | 28.5% (inactive)
24 | Cc1cc(C(C)(CC(C)C)c2ccc(O)c(C)c2)ccc1O | 94.6% (inactive)
25 | CCOC(=O)c1c(C)[nH]c(CO)c1C | 101% (inactive)
26 | Cc1ccc(N=C=C(c2ccccc2)c2ccccc2)cc1 | 22.9% (inactive)
27 | CCCCCCCCCCCCCCCCOP(=O)([O-])OCC[N+](C)(C)C | 15% (inactive)
28 | COc1ccc(N=N/N=c2\sc3cc(OC)ccc3n2C)cc1 | 88.9% (inactive)
29 | O=C(Oc1cccc2cccnc12)c1ccccc1 | 43.7% (inactive)
30 | O=C1c2cccnc2-c2nccc3c2c1nc1cc(Br)ccc13 | -38.2% (active) and 17.6% (inactive)
31 | CNC(=O)N/N=C/c1ccc([N+](=O)[O-])o1 | 82.8% (inactive)
32 | Cc1cc(N)c2ccccc2[n+]1CCCCCCCCCC[n+]1c(C)cc(N)c2ccccc21 | -53% (active) and 3.2% (active)
33 | Cc1ccc2c(ccc3c[n+]4c5ccccc5ccc4n32)c1 | -12.5% (active)
34 | O=C(Nc1cccc(Br)c1)Oc1cccc2cccnc12 | 10.5% [100 µM] (inactive)
35 | O=C1c2ccccc2C(=O)N1c1ccccc1 | 85.7% (inactive)
36 | N#CSCC(=O)c1ccc(Cl)cc1 | 69.9% (inactive)
37 | CC(=O)Nc1cccc2cc(O)ccc12 | 108% (inactive) and 107% (inactive) and 99.6% (inactive)
38 | CN=C(N)N/N=C(\C)c1ccc2c(c1)Cc1cc(/C(C)=N/NC(N)=NC)ccc1-2 | -23.3% (active)
39 | CC(C)c1ccc2nc3ccc(C(=O)NCCN4CCN(c5ccccc5)CC4)cn3c(=O)c2c1 | 51.7% (inactive)
40 | Nc1ccc(SSc2ccc(N)cc2)cc1 | 104% (inactive)

Reference: PubChem BioAssay (NCI)
